This is a sample that favours compounds with a hit; in the whole collection about 28% have one here.
CYP2C19 inh: blockers of cytochrome P450 2C19 activity – biochemical, luminescence, ADME assay, primary screen; P33261; CYP2C19 Supersomes, luciferin-H EGE luminescence, 30 min; inhibition, % at 5 µM; 96,000 compounds, 21% hits; AID 778, 2007;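 active = CYP2C19 inhibition above a set limit at 5 µM in the primary screen, cut at about 50% in these data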
Target sequence (P33261 whole entry, looked up): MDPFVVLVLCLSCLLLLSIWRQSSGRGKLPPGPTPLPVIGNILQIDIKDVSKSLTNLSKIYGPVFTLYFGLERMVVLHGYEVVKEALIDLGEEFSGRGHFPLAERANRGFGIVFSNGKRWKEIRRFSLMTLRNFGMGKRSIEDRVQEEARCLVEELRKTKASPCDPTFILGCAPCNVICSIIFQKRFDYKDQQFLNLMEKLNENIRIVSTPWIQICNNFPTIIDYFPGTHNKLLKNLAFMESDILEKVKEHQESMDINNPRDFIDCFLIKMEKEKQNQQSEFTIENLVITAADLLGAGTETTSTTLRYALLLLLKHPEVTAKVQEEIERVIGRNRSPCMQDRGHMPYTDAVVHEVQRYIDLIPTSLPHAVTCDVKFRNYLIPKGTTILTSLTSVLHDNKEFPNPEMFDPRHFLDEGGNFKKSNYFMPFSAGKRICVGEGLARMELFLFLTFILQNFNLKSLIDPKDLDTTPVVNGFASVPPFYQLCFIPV
CD11b adhes inh: inhibitors of CD11b/CD18 adhesion to fibrinogen, primary screen, K562 cells, luminescence; ATPlite luminescence; Mn2+ added to activate the integrin; inhibition, % at 10 µM; 93,000 compounds, 0.54% hits; AID 1497, 2009;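 active = primary inhibition of 50% or more at 10 µM, then 40% or more on retest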
CYP2C9 inh: blockers of cytochrome P450 2C9 activity – biochemical, luminescence, ADME assay, primary screen; AID 777, 2007; 96,000 compounds, 20% hits; CYP2C9 Supersomes, luciferin-H conversion; inhibition, % at 5 µM; P11712;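 active = blocking of liver enzyme CYP2C9 beyond about 50% at 5 µM, limit read from the data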
CYP2C19 activ: human CYP2C19 activators, primary screen, biochemical, luminescence | 96,000 tested, under 10 active | recombinant CYP2C19, luciferin-H EGE luminescence; hits give high values; 0 = fully inhibited enzyme, 1 = untreated enzyme | AID 1025, 2008 | Cytochrome P450 2C19 (Homo sapiens), P33261 | activation factor at 5 µM;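 active = activation factor of at least 2 at 5 µM in the primary screen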
CYP2C9 activ: human CYP2C9 activators, primary screen, biochemical, luminescence; 96,000 compounds, 1.4% hits; recombinant CYP2C9, luciferin-H conversion; hits give high values; factor 1 = untreated enzyme, 0 = blocked; Cytochrome P450 2C9 (Homo sapiens), P11712; activation factor at 5 µM; AID 1024, 2008;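 active = activation factor of 2 or more for CYP2C9 at a 5 µM dose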
CD11b adhes enh: enhancers of CD11b/CD18 adhesion to fibrinogen, primary screen, K562 cells, luminescence. Integrin beta-2 (Homo sapiens) + Integrin alpha-M (Homo sapiens), P05107+P11215. ATPlite luminescence. activation, % at 10 µM. 93,000 compounds, 0.07% hits;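 active = 10 µM primary screen giving 50% or more activity, confirmed by 40% or more on retest at that dose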
Numbers stand for hits; 0 = inactive; - = no result given.

SMILES	CYP2C19 inh	CD11b adhes inh	CYP2C9 inh	CYP2C19 activ	CYP2C9 activ	CD11b adhes enh
CCN(CC)C(=O)C1CCCN(c2ccc([N+](=O)[O-])cc2/C=N/NC(=O)c2ccc([N+](=O)[O-])cc2)C1 (stereo not given)	0	-	0	0	0	-
C=C(C)CNC(=S)NNC(=O)CCn1c2ccc(Cl)cc2c2cc(Cl)ccc21	-	0	-	-	-	0
CCOc1ccc(-c2cn(CCC#N)cn2)cc1	65	0	0	0	0	0
O=C(Cc1ccccc1)Nc1nnc(-c2cccs2)s1	0	0	0	0	0	0
CCC1CCCCN1CCCNC(=O)CC1Oc2ccc(C)cc2NC1=O (stereo not given)	0	0	0	0	0	0
Cc1cc(NC(=O)C2C3C(=O)N(CCC(C)C)C(C(=O)NCc4ccccc4)C34C=CC2(C)O4)no1 (stereo not given)	0	0	0	0	0	0
C=CCNc1nc(N2CCCCC2)c(C#N)c2c1CN(Cc1ccccc1)CC2	62	0	90	0	0	0
O=S(=O)(Nc1cccc(-c2cn3ccsc3n2)c1)c1ccc(F)cc1	68.8	0	79.0	0	0	0
COc1ccc(-c2coc3cc(OC)cc(O)c3c2=O)cc1	0	-	0	0	0	-
Cc1ccc(N(C(C)C(=O)Nc2cc(Cl)ccc2Oc2ccccc2)S(C)(=O)=O)cc1 (stereo not given)	86.4	-	77.1	0	0	-
c1ccc(-c2csc(Nc3nc(N4CCOCC4)nc(N4CCOCC4)n3)n2)cc1	0	-	0	0	0	-
Cc1ccc2c(c1)cc(CN(Cc1cccs1)C(=O)c1ccco1)c1nnnn12	0	0	0	0	0	0
Cc1ccc(Cl)cc1N(Cc1ccc(C(=O)NCc2cccnc2)cc1)S(=O)(=O)c1ccccc1	0	0	58.5	0	0	0
Cn1c(CN2CCCCC2)nc2cc(NC(=O)c3cccc(Br)c3)ccc21	0	59	0	0	0	0
Brc1ccc(-c2nc(-c3cccnc3)no2)o1	85	0	0	0	0	0
COc1ccc(C2C(C#N)=C(N)Oc3n[nH]c(C)c32)cc1CSc1ccccn1 (stereo not given)	0	0	0	0	0	0
CCOC(=O)C1CCCN(C(=O)c2ccccc2Oc2ccccc2)C1 (stereo not given)	86.6	0	99.4	0	0	0
Cc1csc(NC(=O)C2CCC(C)(C(=O)O)C2(C)C)n1 (stereo not given)	0	0	0	0	0	0
O=C(c1ccccc1)N1CCN(c2ccccc2F)CC1	93	0	66	0	0	0
Cc1cc(O)c(/C=N/Nc2cccc(Cl)c2)c(=O)o1	58.4	0	70.9	0	0	0
Cc1ccccc1NC(=O)CC1SC(=NC2CCCCC2)NC1=O (stereo not given)	0	0	67	0	0	0
COc1ccc2cc(C)c3nnc(SCC(=O)Nc4nc(-c5ccccc5)cs4)n3c2c1	0	-	0	0	0	-
Cc1ccccc1-c1cc(-c2ccccc2O)n[nH]1	93	0	96	0	0	0
CC1CCc2nc(NC(=O)CSc3nc4ccccc4o3)sc2C1 (stereo not given)	0	0	0	0	0	0
O=C(Nc1ccc2nc3ccccc3nc2c1)c1ccccc1	-	0	-	-	-	0
SMILES	CYP2C19 inh	CD11b adhes inh	CYP2C9 inh	CYP2C19 activ	CYP2C9 activ	CD11b adhes enh
O=C(Nc1nc(-c2ccccc2)c(C(=O)c2ccccc2)s1)c1ccc(S(=O)(=O)N2CCCC2)cc1	-	0	-	-	-	0
Cc1ccc(S(=O)(=O)N2CCN(C(=O)CSC3CCCC3)CC2)c(C)c1	76.4	0	0	0	0	0
CC(C)c1ccccc1NC(=S)NC1CCN(Cc2ccccc2)CC1	-	0	-	-	-	0
COc1ccc(N2C(=O)NC3CC2(C)Oc2ccc(Br)cc23)cc1OC (stereo not given)	0	0	74	0	0	0
CCOC(=O)c1ccc(NC(=O)Nc2ccc3c4c(cccc24)C(=O)N3CC)cc1	0	0	0	0	0	0
O=C(Cc1ccc(-n2cccc2)cc1)N1CCc2ccccc21	58.6	0	0	0	0	0
O=C(c1cc2ccccc2oc1=O)N(Cc1ccc2c(c1)OCO2)Cc1ccco1	96	0	92	0	0	0
CC1CCN(c2ccc([N+](=O)[O-])cc2C(=O)O)CC1	-	0	-	-	-	0
CCCn1cc(SCC(=O)Nc2ccc3c(c2)OCO3)c2ccccc21	74	0	77	0	0	0
Cc1ccnc(NC(=O)CCC2COc3ccccc3O2)c1 (stereo not given)	81.9	0	54.8	0	0	0
COC(=O)c1sccc1NC(=O)c1ccc(OC)c(OC)c1	0	0	0	0	0	0
O=C(CN1CCN(c2ccccn2)CC1)NC1CCCC1	0	0	0	0	0	0
Cc1ccc(CNC(=O)CCS(=O)(=O)c2ccc(Cl)cc2)cc1	-	0	-	-	-	0
N#CC1=C(N)Nc2ncnn2C1c1ccc(F)cc1 (stereo not given)	-	0	-	-	-	0
CCOC(=O)Cn1cnc([N+](=O)[O-])n1	0	0	0	0	0	0
C=CCc1c(C)nc(SCC(=C)C)[nH]c1=O	54.9	0	0	0	0	0
COCC(=O)NCCSc1c(C)[nH]c2ccccc12	57.9	0	0	0	0	0
COC(=O)CSc1nnc(CNC(=O)c2ccco2)n1-c1ccc(F)cc1	0	0	0	0	0	0
CCOC(=O)C1CCCc2c1[nH]c1c(C(=O)O)cccc21 (stereo not given)	0	0	0	0	0	0
COCCN(CC(=O)NC1CCCCC1)C(=O)c1csnn1	0	-	0	0	0	-
CCn1nnc(-c2ccccc2NC(=O)c2cc(OC)c(OC)c(OC)c2)n1	0	0	93	0	0	0
Cc1ccc(NC(=O)Cn2c(=O)n(CCCCC(=O)NCc3ccco3)c(=O)c3ccccc32)cc1	0	0	82.4	0	0	0
Cc1nn(Cc2ccc(Cl)cc2)c(C)c1NC(=O)c1cc(-c2ccc3c(c2)OCO3)on1	0	0	54	0	0	0
c1ccc2c(c1)OCC(c1nnc3n1-c1ccccc1SC3)O2 (stereo not given)	96	0	85	0	0	0
COc1ccc(-c2nnc3n(CCc4ccccc4)c(=O)c4ccccc4n23)cc1OC	-	0	-	-	-	0
Cc1cccc(N(CC(=O)NC2CCCC2)C(=O)CCCC(=O)Nc2ccccn2)c1	78.1	0	61.7	0	0	0
CCOC(=O)CSc1nc2cc(C(=O)NCc3ccco3)ccc2c(=O)n1C1CCCCC1	0	0	51.1	0	0	0
O=C(CN1CCN(c2ccccn2)CC1)Nc1ccc(OCc2ccccc2)cc1	0	-	0	0	0	-
